AmpC no deterg: blocks E. coli AmpC beta-lactamase in detergent-free assay; AmpC nitrocefin hydrolysis, absorbance 480 nm, 0.0001% Triton; Potency, µM (series often up to 57.1 µM), for inactives: at the top dose activity change, negative = inhibition, hits mostly inhibitors; 0.52% of 330,000 active; AID 485341;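 note: potency is the fitted concentration of half-maximal effect; plate controls were no compound for no effect and no enzyme for full effect; nearly all actives have a fitted effect of over 20% in size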
Target sequence (P00811 whole entry, looked up): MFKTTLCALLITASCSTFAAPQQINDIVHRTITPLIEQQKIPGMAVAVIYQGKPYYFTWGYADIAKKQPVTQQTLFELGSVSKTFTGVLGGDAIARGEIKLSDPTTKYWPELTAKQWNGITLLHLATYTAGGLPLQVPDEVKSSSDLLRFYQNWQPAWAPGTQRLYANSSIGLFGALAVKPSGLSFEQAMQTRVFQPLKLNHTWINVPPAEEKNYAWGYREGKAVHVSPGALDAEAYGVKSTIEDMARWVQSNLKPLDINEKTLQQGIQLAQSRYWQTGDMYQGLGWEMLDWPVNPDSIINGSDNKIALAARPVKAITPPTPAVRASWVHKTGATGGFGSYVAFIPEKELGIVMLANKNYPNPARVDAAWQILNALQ
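20 mM phosphate pH 7.0 + 0.01% (detergent screen) or 0.0001% Triton X-100; 5.3 nM AmpC reagent; cpd preinc 15 min RT; nitrocefin (800 uM stock) to start; A480 q20 s × 4 min; Activity was normalised to no-enzyme and no-compound control wells.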
VACV Venus inh: vaccinia inhibition (Venus reporter); Potency, µM (highest dose often 36.5 µM), for the others: at the highest dose activity change, negative = inhibition, actives largely listed as inhibitors; Vaccinia virus Venus reporter expression, fluorescence; 0.46% of 330,000 active; calls by dose curve; tested in A549 cells; note: potency is the fitted concentration of half-maximal effect; % is set by controls: 0 for no effect and ±100 for the full control effect; nearly all actives have a fitted effect of over 30% in size
AmpC detergent: inhibitors of E. coli AmpC beta-lactamase with detergent; P00811; AmpC hydrolysis of nitrocefin, absorbance 480 nm, 0.01% Triton; Potency, µM (titrated, usually from 114 µM), for the others: at the top dose activity change, negative = inhibition, actives largely listed as inhibitors; 0.041% of 370,000 active; AID 485294;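 note: potency is the fitted concentration of half-maximal effect; 0% = no-compound wells and -100% = no-enzyme wells; nearly all actives have a fitted effect of over 25% in size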
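20 mM phosphate pH 7.0 + 0.01% (detergent screen) or 0.0001% Triton X-100; 5.3 nM AmpC reagent; cpd preinc 15 min RT; nitrocefin (800 uM stock) to start; A480 q20 s × 4 min; Activity was normalised to no-enzyme and no-compound control wells.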
VACV mCherry inh: inhibitors of vaccinia virus infection (mCherry reporter signal). Vaccinia virus mCherry reporter infection, fluorescence. Potency, µM (highest dose often 36.5 µM), without a hit: top-dose activity change, negative = inhibition, hits mostly inhibitors. 0.63% of 310,000 active. AID 720579; calls by dose curve; tested in A549 cells; note: potency is the fitted concentration of half-maximal effect; % is set by controls: 0 for no effect and ±100 for the full control effect; nearly all actives have a fitted effect of over 35% in size
SARS PLpro yeast-1: inhibitors of SARS-CoV papain-like protease in yeast | 0.19% of 330,000 active | Potency, µM (series often up to 32.9 µM), inactives show at the top dose activity, positive = growth rescue, usual class: activators | S. cerevisiae expressing SARS-CoV PLpro, growth rescue; calls by dose curve; note: potency is the fitted concentration of half-maximal effect; 0% is about no effect; nearly all actives have a fitted effect of over 55% in size
AMA1 RON2 block: inhibitors of Plasmodium falciparum AMA1-RON2 interaction. Potency, µM (series often up to 58.2 µM), for inactives: top-dose activity change, negative = inhibition, actives largely listed as inhibitors. 0.2% of 360,000 active. AlphaScreen AMA1-biotinylated RON2 peptide binding. AID 720542;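 note: potency is the fitted concentration of half-maximal effect; 0% = vehicle wells and -100% = peptide control; nearly all actives have a fitted effect of over 45% in size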
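AMA1 (3D7) with his tag at 25 nM final met compounds first, then biotinylated RON2 peptide at 25 nM; detection used donor plus acceptor beads, 10 µg/mL apiece, read by AlphaScreen after 30 min at room temperature.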
SARS PLpro yeast-2: Validates SARS-CoV PLpro inhibitor hits in yeast. shares compounds with SARS PLpro yeast-1. yeast expressing SARS-CoV PLpro, growth phenotype rescue. calls only. 19% of 1,000 active; call rule not given here
An asterisk follows results filed as active; i = inactive; u = inconclusive; x = no result given; + = active, no number; [ ] = dose if it differs, or a comment. In the library only some 1.3% were active in any assay of this set; here they are far more common. Unless noted, calls come from the whole dose curve; as a rule, active = well fitted curve in the direction sought with a large enough effect; inconclusive = small, poorly fitted or top-dose-only effect, or another doubt; inactive = no such curve, though single readings can be large; an effect the other way counts as inactive or inconclusive.

SMILES	AmpC no deterg	VACV Venus inh	AmpC detergent	VACV mCherry inh	SARS PLpro yeast-1	AMA1 RON2 block	SARS PLpro yeast-2
COc1ccc(CN2CCC3(CCC(CNC(=O)c4ccco4)O3)CC2)c(OC)c1C (stereo not given)	x	-15.6%	x	-2.9%	x	x	x
OC(c1ccccc1)(c1ccccc1)C1CCN(CCCOc2cccc(OC(F)(F)F)c2)CC1	x	u	x	u	x	-12.9%	x
O=C(CSCc1c(Cl)cccc1Cl)Nc1ccc2c(c1)OCCO2	-35.9%	-15.9%	-10.6%	-4.9%	-17.8%	-40.7%	x
Cc1cccc(/C=N/NC(=O)c2cc3c(s2)-c2ccccc2CC3)c1	-30.1%	u	-11.2%	-23.0%	-3.9%	59.3%	x
Cc1ncc2c(c1CNC(=O)/C=C/c1cccs1)CCN(C(=O)c1noc3c1CCCC3)C2	x	-1.6%	x	-7.8%	x	x	x
CC(C)(C)c1nnc(N/N=C/c2cc(Br)ccc2O)n(N)c1=O	-32.0%	u	7.1%	2.51µM*	x	-12.5%	i
O=C(CSc1n[nH]c(-c2ccncc2)n1)c1cccc([N+](=O)[O-])c1	-34.9%	-11.0%	1.3%	-13.6%	-0.1%	23.0%	x
CCOC(=O)c1c(-c2cccc3ccccc23)csc1NC(=O)C1C2CCC(O2)C1C(=O)O (stereo not given)	-30.5%	2.0%	-9.5%	-21.4%	-0.8%	-1.0%	x
Cc1ncc(CO)c(/C=N/NC(=S)Nc2ccc(F)cc2)c1O	-32.8%	-26.2%	u	u	5.62µM*	25.0%[11.6 µM]	i
Cc1ccc(NC(=O)Cn2cccc2)c(Br)c1	-14.7%	-3.6%	-8.3%	-13.2%	2.51µM*	2.9%	i
COC(=O)c1c(OCc2ccccn2)cc(=O)n2c1CCN(Cc1cccc(C(F)(F)F)c1)CC2	x	-18.0%	x	-23.4%	x	x	x
CCN(CC)c1ccc(/C=N/NC(=O)Cc2cccs2)c(O)c1	-23.7%	u	-7.0%	6.31µM*	5.01µM*	45.8%[11.6 µM]	i
Brc1ccc(C2N3CCCN23)cc1 (stereo not given)	-2.8%	-3.7%	-5.8%	-6.0%	17.8µM*	6.1%	u
CN1CCCC(CNC(=O)c2cnn(-c3ncc4c(n3)-c3ccccc3CC4)c2C2CC2)C1 (stereo not given)	x	-1.2%	x	-19.4%	x	x	x
CCN(CC)S(=O)(=O)c1ccc(S(=O)(=O)N2CCCC2C(=O)O)cc1 (stereo not given)	-10.5%	x	u	x	22.4µM*	4.1%	i
Cc1cc(-c2n[nH]c(=S)n2CC(C)C)cs1	-28.2%	-14.9%	-15.5%	-12.6%	u	58.1%	+
COc1ccc(OC)c(C2C=C(C34CC5CC(CC(C5)C3)C4)NC(=S)N2)c1 (stereo not given)	-50.7%	-17.7%	-13.9%	-20.0%	u	-19.5%	+
CCN(CC)c1ccc(/C=N/Nc2nc3ccccc3[nH]2)c(O)c1	-26.0%	u	4.4%	x	10µM*	u	+
O=C(O)CCC(=O)Nc1ccccc1C(=O)NCCc1ccccc1	-14.7%	-14.4%	-15.7%	-15.9%	3.98µM*	-1.2%[2.32 µM]	i
CC(=O)c1ccc(F)c(-c2cc(C)cc3c2OC(CNC(=O)c2ccnn2C)C3)c1 (stereo not given)	x	u	x	-12.1%	x	x	x
COC(=O)c1cc(OC)c(OC)cc1NCC(=O)Nc1ccc(C)cc1	-0.6%	-8.4%	-0.4%	-10.6%	4.47µM*	4.3%	i
CC1Cc2ccccc2N1C(=O)CNCCCN(C)C (stereo not given)	-7.5%	6.9%	-0.4%	x	-0.6%	-1.1%	x
COC(=O)Sc1nc(N2CCOCC2)c2c(c1C#N)CC(C)(C)OC2	39.7%	-8.7%	-16.1%	-19.4%	10µM*	-13.6%	+
CCCCCCC[n+]1ccc(/C=C/c2c(C)[nH]c3ccccc23)c2ccccc21	x	i	x	i	x	x	x
CCS(=O)(=O)N1CCc2cc(C(=O)Nc3ccc(OC)cc3OC)ccc21	x	-20.3%	-0.4%	-7.4%	x	x	x
SMILES	AmpC no deterg	VACV Venus inh	AmpC detergent	VACV mCherry inh	SARS PLpro yeast-1	AMA1 RON2 block	SARS PLpro yeast-2
CCCCOC(=O)Oc1ccc2c(=O)c(Oc3cc(C)cc(C)c3)coc2c1	-18.1%	-14.7%	u	i	u	3.3%[2.32 µM]	i
O=C(NCc1ccccn1)c1ccc(Cn2cc(Br)cn2)o1	u	-4.7%	-1.3%	-7.8%	-0.3%	19.2%	x
COc1ccccc1N1CCN(C(=O)CCNS(=O)(=O)c2cc(Br)cnc2N)CC1	133.7%	u	1.1%	-10.1%	-1.7%	0.0%	x
Cc1ccc(C(=O)NC(=S)Nc2ccc(Oc3ccc(Cl)cc3)cc2)cc1	-24.8%	-10.9%	-5.4%	x	-8.2%	11.1%	x
COc1ccc(CN2CCOc3ccc(C(O)c4cccnc4)cc3C2)cc1O (stereo not given)	x	-6.6%	x	-12.7%	x	x	x
CN(C)S(=O)(=O)c1ccc(NC(=S)NC(=O)c2cccs2)cc1	-34.5%	2.2%	10.3%	i	-0.5%	93.1%	x
COc1cccc(C(=O)NCC2Cc3cccc(-c4ncccn4)c3O2)c1OC (stereo not given)	x	-1.4%	x	-10.7%	x	x	x
Cc1nc(-n2ncc(C#N)c2N)c2c3c(sc2n1)CCC3	-25.4%	x	u	x	10.2%	12.5%	x
CN(C)c1ccc(/C=N\NC(=S)SCN2C(=O)C3CCC(C)(C2=O)C3(C)C)cc1 (stereo not given)	-16.8%	-11.4%	1.1%	-17.0%	12.6µM*	53.8%	+
Nc1ccn(C2OC(CO)C(O)C2F)c(=O)n1 (stereo not given)	x	u	x	u	x	11.9%	x
Cc1ccc(CN2CCN(/N=C/c3ccc(C(F)(F)F)cc3)CC2)c(C)c1	-12.4%	-12.6%	u	-3.5%	u	-9.4%	i
CCCC[C@@H]1CNCCN1CCc1cc(C(F)(F)F)cc(C(F)(F)F)c1	93.3%	u	-9.8%	-26.9%	-7.4%	5.0%	x
COCc1c(C(=O)NC2CCCC2)cnn1-c1nccc(-c2ccco2)n1	x	-9.3%	x	-14.0%	x	x	x
O=C(N/N=C/c1c(O)ccc2ccccc12)c1cccnc1	-16.9%	-29.3%	-2.0%	u	-8.6%	37.1%	x
Cc1ccc(CC(=O)O/N=C(\N)c2cccc([N+](=O)[O-])c2)cc1	-15.5%	x	u	x	x	-4.4%	i
COc1ccc(OC)c(S(=O)(=O)Nc2ccc(F)cc2)c1	-23.5%	-5.3%	-7.8%	-14.1%	4.0%	-0.9%	x
CCCC(=O)NC(c1ccc(N(C)C)cc1)c1ccc2cccnc2c1O (stereo not given)	33.6%	u	u	u	7.08µM*	-88.4%	u
O=C(NCc1ccc(CNC(=O)c2ccco2)cc1)c1ccco1	-23.3%	x	0.1%	x	u	-8.0%	i
COc1ccc(N(CC(=O)Nc2nccs2)S(=O)(=O)c2c(C)nn(C)c2C)cc1	-15.6%	-16.4%	u	i	u	2.5%	i
